In ChEMBL document CHEMBL3988442, “University of Dundee, Small-Polar-MMV Screening Library” (2021):
About 13,000 (27%) of roughly 48,000 compounds showed an effect of 50% or more. Some of the results follow.

system: Wolbachia pipientis; assay: Anti-Wolbachia Cell-Based Screen; assay type: functional; set-up: scale not given: in the data most compounds retested in dose-response had high values; details: 5 µM

Compound | Percent Effect
CCc1nc(C2CCCN2C(=O)c2cc(C3CC3)[nH]n2)no1 (stereo not drawn) | -2.923%
COc1c(C)cc(S(=O)(=O)NCC2CNCCOC2)cc1C (stereo not drawn) | -7.949%
COc1ccc(C(=O)N2CCN(C(=O)CCCc3cn[nH]c3)CC2)cc1 | -2.583%
CC1N(CC2CC2)C(=O)COC12CCN(C(=O)c1cscn1)CC2 (stereo not drawn) | -4.225%
O=C(c1ccc(F)cc1F)N1C[C@@H](O)[C@H](N2CCOCC2)C1 | 7.48%
COc1c(CNCc2cccc(Cn3ccnc3C)c2)c(C)nn1C.Cl | 162.7%
Cc1ccc(N2CCO[C@H]3CN(C(=O)c4cccc(C)n4)C[C@H]32)nn1 | 104.4%
COc1ccnc(NC(=O)c2cscn2)c1 | -4.154%
CCC(C)(C)C1CCCN1C(=O)c1coc(S(=O)(=O)NC)c1 (stereo not drawn) | 25.9%
COc1ccccc1CC(=O)NC(CC(=O)O)c1ccc(F)cc1 (stereo not drawn) | 7.485%
O=C(CCC1CCCO1)NCc1ccnc(-n2cccn2)c1 (stereo not drawn) | -9.533%
Cc1nc(C)n(CC(=O)N2CCCC(c3nc(C)n4c(C)csc34)C2)n1 (stereo not drawn) | 71.32%
OC1(CN2CCCC2)COCCN(c2nccs2)C1 (stereo not drawn) | -1.349%
CC(=O)NCCc1ccc(C(=O)N2CCCC2c2cnn(C)c2)cc1 (stereo not drawn) | 2.733%
CC(C)c1cc(NC2CCCN(C(=O)c3cccs3)C2)ncn1 (stereo not drawn) | -8.38%
CN(C)C(=O)C1CCN(Cn2ccc(-c3ccc(F)cc3)n2)CC1 | -0.7457%
CCC(NC(=O)c1ccc(OC)nn1)c1nc(C(F)(F)F)cs1 (stereo not drawn) | -7.754%

Compound | Percent Effect
Cc1ccc2nc(CN3CCCCC3CCN3CCOCC3)cn2c1 (stereo not drawn) | 98.48%
CCn1cnnc1CNC(=O)N1CCN(c2nccs2)CC1 | 84.21%
O=C(c1ccnnc1)N1CCCn2nnc(COCC3CC3)c2C1 | -17.91%
COc1nc(N2CCC(CC(N)=O)CC2)ncc1Br | 4.929%
Cc1cccc(NC2CCN(C(=O)Nc3ccccn3)CC2)n1 | 83.84%
CC(NC(=O)Cc1cccs1)c1nnc2n1CCC2 (stereo not drawn) | 95.59%
CN1CCN(Cc2cnc3n2CCN(C(=O)c2cscn2)C3)CC1 | 22%
CC(=O)NCCNC(=O)c1cc(Br)c2c(c1)OCCO2 | -14.07%
Cc1noc(NCc2cc(F)ccc2F)n1 | 5.671%
COC(=O)C1CCCN1C(=O)c1ccc(Br)cc1F (stereo not drawn) | 19.55%
Cc1cc(C)n(C2CCCN(C(=O)c3c(C)c(C)n[nH]c3=O)C2)n1 (stereo not drawn) | -2.25%
CSC(C)CCN1CCCn2nc(CNC(=O)C3CCC3)cc2C1 (stereo not drawn) | -26.67%
Cc1cc2c(=O)n(CCSc3cnn[nH]3)cnc2s1 | 114.6%
O=C(C1CCCCC1)N1CCC(c2n[nH]c3nccnc23)CC1 | 126.4%
CCSC(C)C(=O)N1CCC(c2nn(C)c(=O)n2-c2ccccc2)CC1 (stereo not drawn) | -5.623%
Cl.NC(=O)c1ccc(CNC2CC2)cc1 | 11.53%
